Results: PubChem BioAssay AID1159580 (chemical genetic matrix, 2015)
Several values for one entry are separate records, joined by “and”; a condition that tells them apart may be missing. Equal entries are not always repeated. In all, about 5,500 compounds went through this assay and about 2,000 (36%) were called active. Not shown: some 18% with an inconclusive outcome. Rule as the data show it: active = normalized growth mostly below about 0.91 (no sharp cut-off); inconclusive = no clear call, values can overlap the other calls; inactive = mostly above about 0.92. Some of the results follow.

Experiment: chemical genetic growth profiling, strain panel (AID 1159580);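 also: tested at 20 µM; growth read once vehicle control cultures reached saturation at 30 °C; 1 = growth at the plate median or of vehicle wells; lower values mean less growth of the strain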
Conditions: S. cerevisiae deletion strains, growth OD

Measured: normalized growth

COc1c(O)cc(O)cc1O
inactive: locus YAL021C, strain ccr4, stronger effect = lower value 1.01 | locus YAL026C, strain drs2, stronger effect = lower value 1.02 | locus YAL030W, strain snc1, stronger effect = lower value 0.999 | locus YBL061C, strain skt5, stronger effect = lower value 0.996 | locus YBR009C, strain hhf1, stronger effect = lower value 1.02 | locus YBR021W, strain FUR4, stronger effect = lower value 0.985 | locus YBR023C, strain chs3, stronger effect = lower value 1.01 | locus YBR171W, strain sec66, stronger effect = lower value 0.994 | locus YBR229C, strain ROT2, stronger effect = lower value 1 | locus YBR231C, strain swc5, stronger effect = lower value 1.01 | locus YBR279W, strain paf1, stronger effect = lower value 1 | locus YCL011C, strain gbp2, stronger effect = lower value 1.01 | locus YCL016C, strain dcc1, stronger effect = lower value 1.01 | locus YCL029C, strain bik1, stronger effect = lower value 1.02 | locus YCL061C, strain MRC1, stronger effect = lower value 1 | locus YCL069W, strain vba3, stronger effect = lower value 1 | locus YCR088W, strain abp1, stronger effect = lower value 0.992 | locus YDL005C, strain med2, stronger effect = lower value 0.983 | locus YDL035C, strain GPR1, stronger effect = lower value 1.07 | locus YDL040C, strain nat1, stronger effect = lower value 0.981 | locus YDL074C, strain BRE1, stronger effect = lower value 1.06 | locus YDL101C, strain DUN1, stronger effect = lower value 0.992 | locus YDL185W, strain tfp1, stronger effect = lower value 0.978 | locus YDL192W, strain arf1, stronger effect = lower value 1 | locus YDR001C, strain nth1, stronger effect = lower value 1 | locus YDR069C, strain doa4, stronger effect = lower value 1 | locus YDR101C, strain arx1, stronger effect = lower value 1.04 | locus YDR137W, strain rgp1, stronger effect = lower value 1.04 | locus YDR159W, strain sac3, stronger effect = lower value 0.976 | locus YDR162C, strain NBP2, stronger effect = lower value 1.06 | locus YDR195W, strain ref2 0.951 | locus YDR297W, strain sur2, stronger effect = lower value 0.998 | locus YDR318W, strain mcm21, stronger effect = lower value 1 | locus YDR334W, strain swr1, stronger effect = lower value 0.994 | locus YDR335W, strain msn5, stronger effect = lower value 1 | locus YDR388W, stronger effect = lower value 0.997 | locus YDR392W, strain spt3, stronger effect = lower value 1.01 | locus YDR502C, strain sam2, stronger effect = lower value 0.998 | locus YEL003W, strain gim4, stronger effect = lower value 1.02 | locus YEL037C, strain rad23, stronger effect = lower value 1 | locus YEL061C, strain CIN8 (second series), stronger effect = lower value 1.01 | locus YEL061C, strain CIN8, stronger effect = lower value 1.01 | locus YER015W, strain faa2, stronger effect = lower value 1 | locus YER016W, strain bim1, stronger effect = lower value 0.996 | locus YER110C, stronger effect = lower value 0.991 | locus YER111C, strain swi4, stronger effect = lower value 0.989 | locus YER155C, strain BEM2 (second series), stronger effect = lower value 1.02 | locus YER155C, strain BEM2, stronger effect = lower value 0.989 | locus YER167W, strain BCK2, stronger effect = lower value 1 | locus YFR010W, strain ubp6, stronger effect = lower value 0.999 | locus YGL078C, strain dbp3, stronger effect = lower value 0.969 | locus YGL086W, strain mad1, stronger effect = lower value 1.01 | locus YGL167C, strain pmr1, stronger effect = lower value 0.998 | locus YGL173C, strain kem1, stronger effect = lower value 0.999 | locus YGL227W, strain vid30, stronger effect = lower value 0.988 | locus YGL240W, strain doc1, stronger effect = lower value 0.992 | locus YGL248W, strain PDE1, stronger effect = lower value 0.996 | locus YGL253W, strain hxk2, stronger effect = lower value 1.01 | locus YGR078C, strain PAC10, stronger effect = lower value 1.02 | locus YGR135W, strain pre9, stronger effect = lower value 0.972 | locus YGR252W, strain gcn5, stronger effect = lower value 0.997 | locus YHR013C, strain ard1, stronger effect = lower value 1.01 | locus YHR027C, strain rpn1, stronger effect = lower value 0.988 | locus YHR030C, strain SLT2, stronger effect = lower value 1.01 and 1.05 | locus YHR079C, strain IRE1 (second series), stronger effect = lower value 0.997 | locus YHR079C, strain IRE1, stronger effect = lower value 1.02 | locus YHR094C, strain hxt1, stronger effect = lower value 1 | locus YHR129C, strain ARP1, stronger effect = lower value 0.998 | locus YHR142W, strain chs7, stronger effect = lower value 1.03 | locus YHR200W, strain rpn10, stronger effect = lower value 0.984 | locus YIL066C, strain RNR3, stronger effect = lower value 1 | locus YIL073C, strain SPO22, stronger effect = lower value 1.05 | locus YIL125W, strain kgd1, stronger effect = lower value 1 | locus YIR030C, strain dcg1, stronger effect = lower value 1.01 | locus YJL092W, strain hpr5, stronger effect = lower value 0.995 | locus YJL095W, strain BCK1 (second series), stronger effect = lower value 1 | locus YJL095W, strain BCK1, stronger effect = lower value 0.998 and 1.05 | locus YJL115W, strain asf1, stronger effect = lower value 0.992 | locus YJL129C, strain trk1, stronger effect = lower value 0.989 | locus YJL134W, strain LCB3, stronger effect = lower value 0.997 | locus YJL154C, strain vps35, stronger effect = lower value 0.995 | locus YJL164C, strain tpk1, stronger effect = lower value 1.01 | locus YJL166W, strain qcr8, stronger effect = lower value 1.05 | locus YJL168C, strain set2, stronger effect = lower value 1 | locus YJL187C, strain SWE1 (second series), stronger effect = lower value 0.997 | locus YJL187C, strain SWE1, stronger effect = lower value 1 | locus YJR043C, strain POL32, stronger effect = lower value 1.07
